Several values for one entry are separate records, joined by “and”; a condition that tells them apart may be missing. Equal entries are not always repeated. Records with an inconclusive call do not appear. More than one record can exist for a structure, and the calls need not agree. Activity calls are given as the source filed them. Unless noted, calls follow the shape of the dose curve; as a rule, active = well fitted curve in either direction with a large enough effect (not every such curve was filed as active); inconclusive = small, poorly fitted or top-dose-only effect, or another doubt; inactive = flat fitted curve, though single readings scatter.
Assays:
[1] = AP1 Signaling Pathway (AID 357);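 also: ME-180 reporter cells stimulated with EGF at its EC50 level; % is scaled to controls: 0 for no effect and ±100 for the full control effect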
Procedure, shortened: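 Read-out was the 460nm/530nm emission ratio (excitation 405nm) after CCF4 loading for 2.5 hours at room temperature. Cells carried an AP-1-driven beta-lactamase reporter, were stimulated with EC50 EGF plus compound for 5 hours, and AC50 values came from titrations.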

[2] = molecular target: Cytochrome P450 1A2 (Homo sapiens) (UniProt P05177); test: p450-cyp1a2 (AID 410; calls by dose curve; also: potency is read from the fitted curve at half-maximal effect;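 as to activity change, negative = inhibition: -100% = full effect of reference inhibitor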)
Procedure, shortened: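 20nM CYP1A2 with 100uM Luciferin-ME (at Km) in 100mM KPO4; compound preincubated 10 min, NADPH regeneration added, 60 min at room temperature. Luciferin quantified by luminescence after detection reagent; normalized to 57 uM furafylline.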

[3] = Cell Viability - BJ (AID 421; calls by dose curve;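 also: potency is read from the fitted curve at half-maximal effect; cells exposed to compound for 40 hours at 37 °C before readout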); details: BJ fibroblast viability, qHTS
Procedure, shortened: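 Quantitative HTS: ATP depletion in BJ cells after 40 hr compound exposure in complete culture medium, detected with CellTiter-Glo; AC50 from standard Hill fits.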

[4] = Cell Viability - Hek293 (AID 427;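 active = compounds whose dose-response curve shows a full or clear partial loss of cell viability, called from curve shape rather than a numeric limit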;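 also: potency is read from the fitted curve at half-maximal effect; cells exposed to compound for 40 hours at 37 °C before reading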); details: qHTS
Procedure, shortened: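 AC50 values derive from Hill-modelled concentration-response of ATP-based luminescence, normalized between DMSO-only and 100 uM tamoxifen controls. Cells were exposed in complete culture medium for 40 hr at 37 °C before detection.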

[5] = Cell Viability - MRC5 (AID 434; calls by dose curve;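 also: potency is read from the fitted curve at half-maximal effect; potency reflects cytotoxicity seen as loss of intracellular ATP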); details: MRC5 lung fibroblast viability, qHTS
Procedure, shortened: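 MRC5 normal human lung fibroblasts, 1500 cells/well, exposed to compound for 40 hr at 37 C. Cellular ATP was read by CellTiter-Glo luminescence; data normalized to DMSO and 100 uM tamoxifen, with AC50 from Hill fits.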

[6] = NFAT Signaling Pathway (AID 444); details: Jurkat NFAT-bla M1, carbachol, beta-lactamase ratio, 5 h;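 also: carbachol stimulus at about its EC50 of 1 µM final; % is scaled to controls: 0 for no effect and ±100 for the full control effect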
Procedure, shortened: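 Jurkat cells with NFAT-driven β-lactamase reporter and co-expressed M1 receptor, stimulated with carbachol (final 1 uM, ~EC50), compound titration, 5 h at 37 °C. CCF4 loaded 1 h at RT; 460/530 nm ratio gave %activity and AC50.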

[7] = Stat Signaling Pathway (AID 446);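 also: ME-180 cervical cancer cells given 40 pM IL-6 alongside compound; SIE-controlled beta-lactamase reporter measured as 460/530 nm FRET emission ratio; % is scaled to controls: 0 for no effect and ±100 for the full control effect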
Procedure, shortened: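 IL-6/STAT signaling read in ME-180 cells via an SIE beta-lactamase reporter. Stimulus was 40 pM IL-6 (its AC50) for 5 hrs, so both activation and inhibition register.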

[8] = Cell Viability - Jurkat (AID 426;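 active = dose-dependent loss of cell ATP signal giving a full or clear fitted curve, ranked by lower potency value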; also: potency is read from the fitted curve at half-maximal effect); details: qHTS
Procedure, shortened: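 Jurkat (Clone E6-1) cells, 5000/well in complete medium, exposed to compounds for 40 hr at 37C; intracellular ATP measured by CellTiter-Glo luminescence after 20 min at room temperature. AC50 from Hill fits.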

[9] = Cell Viability - SK-N-SH (AID 435; calls by dose curve;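 also: potency is read from the fitted curve at half-maximal effect; compound exposure lasted 40 h at 37 °C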); details: SK-N-SH neuroblastoma cell viability qHTS
Procedure, shortened: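 CellTiter-Glo ATP luminescence, 20 min RT read; cells pre-plated 5 hr, compound 40 hr at 37 °C, 1500 cells/well, complete medium. Normalized DMSO = 0, 100 uM tamoxifen = 100% inhibition; Hill-fit AC50.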

[10] = molecular target: Lysosomal acid glucosylceramidase (Homo sapiens) (UniProt P04062); test: Glucocerebrosidase-p2 (AID 348; in the data active = potency below about 10 µM; also: potency is read from the fitted curve at half-maximal effect); details: purified GBA, blue fluorogenic substrate, 40 min
Procedure, shortened: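 Compounds titrated from 0.6 nM upwards against 0.2 nM enzyme in pH 5.9 citric acid/KH2PO4, taurocholate, tween-20; blue fluorogenic substrate 80 uM, 40 min room temperature, stopped and read Ex 365/Em 440 for AC50.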

Chain of Cytochrome P450 1A2 (Homo sapiens) (P05177 whole entry, looked up): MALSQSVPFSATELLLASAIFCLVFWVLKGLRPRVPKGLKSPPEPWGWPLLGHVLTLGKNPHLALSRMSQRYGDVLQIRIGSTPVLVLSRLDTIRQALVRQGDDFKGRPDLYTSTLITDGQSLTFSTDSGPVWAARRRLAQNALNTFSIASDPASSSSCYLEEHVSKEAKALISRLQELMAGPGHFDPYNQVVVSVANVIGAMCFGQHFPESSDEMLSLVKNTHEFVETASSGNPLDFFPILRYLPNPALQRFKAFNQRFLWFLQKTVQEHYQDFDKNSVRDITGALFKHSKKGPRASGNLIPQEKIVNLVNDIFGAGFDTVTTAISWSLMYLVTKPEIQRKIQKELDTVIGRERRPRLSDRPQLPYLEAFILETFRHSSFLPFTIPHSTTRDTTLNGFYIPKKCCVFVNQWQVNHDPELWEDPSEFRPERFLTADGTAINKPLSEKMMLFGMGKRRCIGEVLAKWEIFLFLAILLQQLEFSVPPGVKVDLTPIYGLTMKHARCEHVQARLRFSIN
Chain of Lysosomal acid glucosylceramidase (Homo sapiens) (P04062 whole entry, looked up): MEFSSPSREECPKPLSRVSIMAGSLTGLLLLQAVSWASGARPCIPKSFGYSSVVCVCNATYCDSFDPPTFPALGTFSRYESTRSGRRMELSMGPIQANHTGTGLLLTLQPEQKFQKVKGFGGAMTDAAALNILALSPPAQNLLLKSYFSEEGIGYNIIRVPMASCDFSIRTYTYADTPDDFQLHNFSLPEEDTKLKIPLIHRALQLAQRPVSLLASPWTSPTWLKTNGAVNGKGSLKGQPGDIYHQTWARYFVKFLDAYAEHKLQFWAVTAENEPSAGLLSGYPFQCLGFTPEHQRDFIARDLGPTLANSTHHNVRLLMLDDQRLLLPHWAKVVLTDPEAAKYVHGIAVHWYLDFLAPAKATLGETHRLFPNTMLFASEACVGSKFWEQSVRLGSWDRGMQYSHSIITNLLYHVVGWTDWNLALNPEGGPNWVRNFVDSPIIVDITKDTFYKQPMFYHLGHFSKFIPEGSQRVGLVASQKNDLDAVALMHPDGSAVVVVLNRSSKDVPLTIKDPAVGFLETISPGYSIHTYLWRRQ

N[C@@H](Cc1c[nH]c2ccc(O)cc12)C(=O)O
inactive: outcome [1] | Potency [2] | Potency [3] > 92 µM | Potency [4] > 92 µM | Potency [5] > 92 µM | activity change, negative = inhibition ([6]; at 38 µM (top of the series)) -5.52% | outcome [7]

NCCCCCC(=O)O
inactive: outcome [1] | Potency [2] | activity change, negative = inhibition ([6]; at 17.2 µM (top of the series)) -9.25% | activity change, negative = inhibition ([6]; at 38 µM (top of the series)) 21.3% | outcome [7]

Cn1c(=O)c2c(ncn2C)n(C)c1=O
inactive: outcome [1] | Potency [2] | Potency [3] > 92 µM | Potency [8] > 92 µM | Potency [4] > 92 µM | Potency [5] > 92 µM | Potency [9] > 92 µM | activity change, negative = inhibition ([6]; at 38 µM (top of the series)) 3.94% | outcome [7]

COc1ccc2[nH]cc(CCNC(C)=O)c2c1
inactive: outcome [1] | Potency [3] > 92 µM | Potency [8] > 92 µM | Potency [4] > 92 µM | Potency [5] > 92 µM | Potency [9] > 92 µM | activity change, negative = inhibition ([6]; at 17.2 µM (top of the series)) -17.4% | activity change, negative = inhibition ([6]; at 38 µM (top of the series)) 14.9% | outcome [7]

CCC1(c2ccccc2)C(=O)NCNC1=O
inactive: outcome [1] | Potency [2] | Potency [3] > 92 µM | Potency [8] > 92 µM | Potency [4] > 92 µM | Potency [5] > 92 µM | Potency [9] > 92 µM | activity change, negative = inhibition ([6]; at 17.2 µM (top of the series)) -2.38% and -28.2% | activity change, negative = inhibition ([6]; at 38 µM (top of the series)) 0.117% | outcome [7]

COc1ccc2c(c1)c(CC(=O)O)c(C)n2C(=O)c1ccc(Cl)cc1
inactive: outcome [1] | Potency [3] > 92 µM | Potency [8] > 92 µM | Potency [4] > 92 µM | Potency [5] > 92 µM | Potency [9] > 92 µM | activity change, negative = inhibition ([6]; at 17.2 µM (top of the series)) -5.62% and 13.9% | activity change, negative = inhibition ([6]; at 38 µM (top of the series)) 8.92% | outcome [7]
active: Potency [2] 10 µM

CN1C(C(=O)Nc2ccccn2)=C(O)c2ccccc2S1(=O)=O
inactive: outcome [1] | activity change, negative = inhibition ([6]; at 17.2 µM (top of the series)) 9.4% and 2.14% and -3.58% | activity change, negative = inhibition ([6]; at 38 µM (top of the series)) -8.1% | outcome [7]
inactive and 20 µM (active): Potency [2]

O=C1N(c2ccccc2)c2ccccc2C1(Cc1ccncc1)Cc1ccncc1
active: Potency [2] 15.8 µM
inactive: outcome [1] | activity change, negative = inhibition ([6]; at 38 µM (top of the series)) -6.55% | outcome [7]

NC(=O)OCC(COC(N)=O)c1ccccc1
inactive: outcome [1] | Potency [2] | activity change, negative = inhibition ([6]; at 17.2 µM (top of the series)) 3.58% | activity change, negative = inhibition ([6]; at 38 µM (top of the series)) 8.56% | outcome [7]

CS(=O)(=O)Nc1ccc([N+](=O)[O-])cc1Oc1ccccc1
active: Potency [2] 15.8 µM and 12.6 µM
inactive: outcome [1] | activity change, negative = inhibition ([6]; at 17.2 µM (top of the series)) -5.4% and -1.94% | outcome [7]

Cc1ccc(C(=O)Nc2ccc(S(=O)(=O)O)c3cc(S(=O)(=O)O)cc(S(=O)(=O)O)c23)cc1NC(=O)c1cccc(NC(=O)Nc2cccc(C(=O)Nc3cc(C(=O)Nc4ccc(S(=O)(=O)O)c5cc(S(=O)(=O)O)cc(S(=O)(=O)O)c45)ccc3C)c2)c1
inactive: outcome [1] | activity change, negative = inhibition ([6]; at 38 µM (top of the series)) -19.8%

Cc1cn([C@H]2C[C@H](N=[N+]=[N-])[C@@H](CO)O2)c(=O)[nH]c1=O
inactive: outcome [1] | Potency [3] > 92 µM | Potency [8] > 92 µM | Potency [4] > 92 µM | Potency [5] > 92 µM | Potency [9] > 92 µM | activity change, negative = inhibition ([6]; at 17.2 µM (top of the series)) 15.9% | outcome [7]

CCOC(=O)c1ncn2c1CN(C)C(=O)c1cc(F)ccc1-2
inactive: outcome [1] | activity change, negative = inhibition ([6]; at 38 µM (top of the series)) -1.55%
active: Potency [2] 1.58 µM

Cc1cc(C(C)(C)C)c(O)c(C)c1CC1=NCCN1
inactive: outcome [1] | Potency [2] | outcome [7]

CC[C@@]1(O)C(=O)OCc2c1cc1n(c2=O)Cc2cc3c(CN(C)C)c(O)ccc3nc2-1
inactive: Potency [10] > 11.4 µM | activity change, negative = inhibition [2] -17.9% [at 2.29 µM]

Cc1cc(C(C)(C)C)cc(C)c1CC1=NCCN1
inactive: outcome [1] | Potency [2] | outcome [7]

CN1CCC(=C2c3ccccc3CC(=O)c3sccc32)CC1
active: activity change, negative = inhibition ([6]; at 17.2 µM (top of the series)) -94.3%
inactive: outcome [1] | Potency [2] | outcome [7]

Cn1cnc2c1c(=O)[nH]c(=O)n2C
inactive: outcome [1] | activity change, negative = inhibition ([6]; at 17.2 µM (top of the series)) -1.3% and 20% | activity change, negative = inhibition ([6]; at 38 µM (top of the series)) 4.74% | outcome [7]

CN(C)CCCN1c2ccccc2CCc2ccc(Cl)cc21
active: Potency [2] 20 µM and 5.01 µM and 15.8 µM | activity change, negative = inhibition ([6]; at 17.2 µM (top of the series)) -83%
inactive: outcome [7]

CC(C)NCC(O)COc1ccc(CCOCC2CC2)cc1 (stereo not drawn)
inactive: outcome [1] | outcome [7]

COc1ccccc1N1CCN(CC(O)COc2cccc3ccccc23)CC1 (stereo not drawn)
inactive: outcome [1] | activity change, negative = inhibition ([6]; at 17.2 µM (top of the series)) 9.92% | outcome [7]

CCOC(=O)Nc1ccc(NCc2ccc(F)cc2)nc1N
inactive: outcome [1] | activity change, negative = inhibition ([6]; at 38 µM (top of the series)) -3.88% | outcome [7]

From PubChem BioAssay (NCATS)
